{
  "source": "PubChem BioAssay (NCATS)",
  "key": {"CRL-7250": {"test_system": "CRL-7250", "assay": "Cytotoxic Profiling of Annotated Libraries Using Quantitative High-Throughput Screening (AID 1296008); also: nearly all actives have a fitted effect of over 60% in size; also: potency is read from the fitted curve at half-maximal effect; as to max response: % is scaled to controls: 0 for no effect and ±100 for the full control effect", "conditions": "Five cell lines viability, CellTiter-Glo ATP luminescence, 48-72 h; max response: hits give low values", "summary_of_the_method": "(§1)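 Cytotoxicity was measured as CellTiter-Glo ATP luminescence, read after 10 min at room temperature. Compound treatment of the cells lasted 48 or 72 hr at 37 degrees Celsius in a qHTS format.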"}, "HEK293": {"test_system": "HEK293", "assay": "Cytotoxic Profiling of Annotated Libraries Using Quantitative High-Throughput Screening (AID 1296008)", "conditions": "Five cell lines viability, CellTiter-Glo ATP luminescence, 48-72 h; max response: hits give low values", "summary_of_the_method": "as §1"}},
  "note": "Records with an inconclusive call do not appear. A number with no mark means an inactive call. The source made the active and inactive calls. Calls follow the shape of the dose curve; as a rule, active = well fitted inhibition curve with a large enough effect; inconclusive = small, poorly fitted or top-dose-only effect; inactive = flat fitted curve, though single readings scatter. Where a SMILES comes first, the peptide text is derived from it. [ ]: non-standard residue; d: D form. ξ: configuration not given here. ξPhe(βξ-Me) = CC(c1ccccc1)C(N)C(=O)O; GABA = NCCCC(=O)O",
  "data": [
    {"smiles": "CC(=O)NC1=NN(C(C)=O)C(C)(c2ccccc2)S1", "note": "(stereo not given)", "values": [
      {"measurement": "max response", "setting": "CRL-7250", "result": -15.8, "unit": "%"},
      {"measurement": "Potency", "setting": "HEK293", "result": "4.11 µM (active)"}
    ]},
    {"smiles": "COc1ccc(CCC(=O)c2c(O)cc(O)cc2O[C@@H]2O[C@H](CO)[C@@H](O)[C@H](O)[C@H]2O)cc1", "values": [
      {"measurement": "max response", "setting": "CRL-7250", "result": -5.63, "unit": "%"},
      {"measurement": "max response", "setting": "HEK293", "result": -3.22, "unit": "%"}
    ]},
    {"smiles": "COc1cccc2cc3c(c(O[C@@H]4O[C@H](CO[C@@H]5O[C@H](CO)[C@@H](O)[C@H](O)[C@H]5O)[C@@H](O)[C@H](O)[C@H]4O)c12)C(C)OC3=O", "note": "(stereo not given in full)", "values": [
      {"measurement": "max response", "setting": "CRL-7250", "result": -0.694, "unit": "%"},
      {"measurement": "max response", "setting": "HEK293", "result": 2.15, "unit": "%"}
    ]},
    {"smiles": "O=C(NCC(O)CO)c1ccncc1Nc1ccc(I)cc1F", "note": "(stereo not given)", "values": [
      {"measurement": "Potency", "setting": "CRL-7250", "result": "6.51 µM (active)"},
      {"measurement": "max response", "setting": "HEK293", "result": -15.9, "unit": "%"}
    ]},
    {"smiles": "COC(=O)CCc1cc2ccoc2c(OC)c1O[C@@H]1O[C@H](CO)[C@@H](O)[C@H](O)[C@H]1O", "values": [
      {"measurement": "max response", "setting": "CRL-7250", "result": -7.38, "unit": "%"},
      {"measurement": "max response", "setting": "HEK293", "result": -10.4, "unit": "%"}
    ]},
    {"smiles": "CC(C)CCC[C@@H](C)[C@H]1CC[C@H]2[C@@H]3CC(=O)[C@H]4C[C@@H](O)CC[C@]4(C)[C@H]3CC[C@]12C", "values": [
      {"measurement": "max response", "setting": "CRL-7250", "result": -2.74, "unit": "%"},
      {"measurement": "max response", "setting": "HEK293", "result": -0.18, "unit": "%"}
    ]},
    {"smiles": "COc1ncc2cc(C(=O)Nc3cc(C(=O)NCc4cccc(Cl)c4)ccc3Cl)c(=O)[nH]c2n1", "values": [
      {"measurement": "outcome", "setting": "CRL-7250", "result": "inactive"},
      {"measurement": "max response", "setting": "HEK293", "result": -14.6, "unit": "%"}
    ]},
    {"smiles": "COC(=O)CCC(=O)OC[C@]1(C)CCC[C@@]2(C)C3CC[C@]4(C)C=CC3(CCC12)C4", "note": "(stereo not given in full)", "values": [
      {"measurement": "max response", "setting": "CRL-7250", "result": -4.15, "unit": "%"},
      {"measurement": "max response", "setting": "HEK293", "result": -2.92, "unit": "%"}
    ]},
    {"smiles": "CC12CCC(C(OC3OC(COC4OCC(O)(CO)C4O)C(O)C(O)C3O)C1)C(C)(C)O2", "note": "(stereo not given)", "values": [
      {"measurement": "max response", "setting": "CRL-7250", "result": 2.4, "unit": "%"},
      {"measurement": "max response", "setting": "HEK293", "result": -9.12, "unit": "%"}
    ]},
    {"smiles": "CCC(C(=O)O)c1ccc(N2Cc3ccccc3C2=O)cc1", "note": "(stereo not given)", "values": [
      {"measurement": "max response", "setting": "CRL-7250", "result": -5.22, "unit": "%"},
      {"measurement": "max response", "setting": "HEK293", "result": -2.44, "unit": "%"}
    ]},
    {"smiles": "CC(=O)O[C@@](C)(C(=O)/C=C/C(C)(C)O)[C@H]1[C@H](O)C[C@@]2(C)[C@@H]3CC=C4[C@@H](C=C(O)C(=O)C4(C)C)[C@]3(C)C(=O)C[C@]12C", "values": [
      {"measurement": "Potency", "setting": "CRL-7250", "result": "2.82 µM (active)"},
      {"measurement": "Potency", "setting": "HEK293", "result": "5.63 µM (active)"}
    ]},
    {"smiles": "Cn1cc(-c2ccc3nnc(Sc4ccc5nn(C)cc5c4)n3n2)cn1", "values": [
      {"measurement": "max response", "setting": "CRL-7250", "result": -2.56, "unit": "%"},
      {"measurement": "outcome", "setting": "HEK293", "result": "inactive"}
    ]},
    {"smiles": "CN(CCc1ccc(Nc2ncc(-c3cccnc3)s2)cc1)Cc1ccccc1", "values": [
      {"measurement": "max response", "setting": "CRL-7250", "result": -10.2, "unit": "%"},
      {"measurement": "Potency", "setting": "HEK293", "result": "7.31 µM (active)"}
    ]},
    {"smiles": "C[C@@H]1O[C@@H](O[C@H]2[C@H](OC(=O)[C@]34CCC(C)(C)C[C@H]3C3=CCC5[C@@]6(C)C[C@H](O)[C@H](O[C@@H]7O[C@H](CO)[C@@H](O)[C@H](O)[C@H]7O)[C@@](C)(CO)C6[C@H](O)C[C@@]5(C)[C@]3(C)C[C@H]4O)OC[C@H](O)[C@@H]2O)[C@H](O)[C@H](O)[C@H]1O[C@@H]1OC[C@@H](O)[C@H](O[C@H]2OC[C@](O)(CO)[C@H]2O)[C@H]1O", "note": "(stereo not given in full)", "values": [
      {"measurement": "outcome", "setting": "CRL-7250", "result": "inactive"},
      {"measurement": "max response", "setting": "HEK293", "result": 3.89, "unit": "%"}
    ]},
    {"smiles": "C=C1[C@H](OC(C)=O)[C@H]2[C@@H](OC(C)=O)[C@](C)(OC(C)=O)C[C@]2(OC(C)=O)C(=O)[C@H](C)/C=C/C(C)(C)C(=O)[C@H](OC(=O)C(C)C)[C@H]1OC(C)=O", "values": [
      {"measurement": "max response", "setting": "CRL-7250", "result": 0.468, "unit": "%"},
      {"measurement": "max response", "setting": "HEK293", "result": 1.22, "unit": "%"}
    ]},
    {"smiles": "C[C@@H]1O[C@@H](O[C@H]2[C@H](OC(=O)[C@]34CCC(C)(C)C[C@H]3C3=CCC5[C@@]6(C)CC[C@H](O[C@@H]7O[C@H](C(=O)O)[C@@H](O)[C@H](O)[C@H]7O[C@@H]7O[C@H](CO)[C@H](O)[C@H](O)[C@H]7O)[C@@](C)(C=O)C6CC[C@@]5(C)[C@]3(C)C[C@H]4O)O[C@H](C)[C@H](O[C@@H]3O[C@H](C)[C@H](O)[C@H](O)[C@H]3O)[C@@H]2O)[C@H](O)[C@H](O)[C@H]1O[C@@H]1OC[C@@H](O)[C@H](O[C@@H]2O[C@H](CO)[C@@H](O)[C@H](O)[C@H]2O)[C@H]1O", "note": "(stereo not given in full)", "values": [
      {"measurement": "max response", "setting": "CRL-7250", "result": -5.26, "unit": "%"},
      {"measurement": "max response", "setting": "HEK293", "result": -75.9, "unit": "%"}
    ]},
    {"smiles": "CCNCc1nc2c(N)nc3ccccc3c2n1CC(C)(C)O", "values": [
      {"measurement": "outcome", "setting": "CRL-7250", "result": "inactive"},
      {"measurement": "max response", "setting": "HEK293", "result": -9.18, "unit": "%"}
    ]},
    {"smiles": "CC(C)S(=O)(=O)N[C@H]1CCOC[C@@H]1c1ccc(-c2ccc(C#N)s2)cc1", "values": [
      {"measurement": "outcome", "setting": "CRL-7250", "result": "inactive"},
      {"measurement": "max response", "setting": "HEK293", "result": -111, "unit": "%"}
    ]},
    {"smiles": "CCCC1(c2ccccc2)NC(=O)N(CC(=O)N(C)Cc2c(F)cccc2Cl)C1=O", "note": "(stereo not given)", "values": [
      {"measurement": "max response", "setting": "CRL-7250", "result": -1.75, "unit": "%"},
      {"measurement": "max response", "setting": "HEK293", "result": -6.56, "unit": "%"}
    ]},
    {"smiles": "CN(C)C(=O)NC1CCC(CCN2CCN(c3cccc(Cl)c3Cl)CC2)CC1", "note": "(stereo not given)", "values": [
      {"measurement": "max response", "setting": "CRL-7250", "result": 1.18, "unit": "%"},
      {"measurement": "max response", "setting": "HEK293", "result": -2.35, "unit": "%"}
    ]},
    {"smiles": "O=C(O)c1ccccc1NCCc1ccccc1", "values": [
      {"measurement": "max response", "setting": "CRL-7250", "result": 4.16, "unit": "%"},
      {"measurement": "max response", "setting": "HEK293", "result": 1.97, "unit": "%"}
    ]},
    {"smiles": "O=C(O)/C=C/c1ccc(O)c(O[C@@H]2O[C@H](CO)[C@@H](O)[C@H](O)[C@H]2O)c1", "values": [
      {"measurement": "outcome", "setting": "CRL-7250", "result": "inactive"},
      {"measurement": "max response", "setting": "HEK293", "result": -13.2, "unit": "%"}
    ]},
    {"smiles": "NC(=O)[C@H]1CCS[C@@H]2C[C@]3(CCCN3C(=O)Cc3ccc(NC(=O)COc4ccc(Cl)cc4Cl)cc3)C(=O)N12", "values": [
      {"measurement": "max response", "setting": "CRL-7250", "result": -14.3, "unit": "%"},
      {"measurement": "Potency", "setting": "HEK293", "result": "7.41 µM (active)"}
    ]},
    {"smiles": "CC1NC(=O)CCCNC(=O)C(Cc2c[nH]c3ccccc23)NC(=O)C(C)NC(=O)C(C(C)C)NC(=O)C(C(C)c2ccccc2)NC(=O)C(C(C)C)NC1=O", "note": "(stereo not drawn) (cyclo([GABA]AV[ξPhe(βξ-Me)]VAW); configuration not given here)", "values": [
      {"measurement": "max response", "setting": "CRL-7250", "result": -8.98, "unit": "%"},
      {"measurement": "max response", "setting": "HEK293", "result": -4.9, "unit": "%"}
    ]},
    {"smiles": "Cc1cnc(Nc2ccc(F)cc2Cl)nc1-c1c[nH]c(C(=O)NC(CO)c2cccc(Cl)c2)c1", "note": "(stereo not given)", "values": [
      {"measurement": "max response", "setting": "CRL-7250", "result": -0.447, "unit": "%"},
      {"measurement": "Potency", "setting": "HEK293", "result": "5.8 µM (active)"}
    ]}
  ]
}
